From PubChem BioAssay (Tox21)
Results filed as inconclusive are left out. Entries that show only a call come without a potency. A number with no mark means an inactive call. Activity calls are given as the source filed them. Calls follow the shape of the dose curve; as a rule, active = well fitted curve in the direction sought with a large enough effect in the repeat runs; inconclusive = weak or mixed curves; inactive = no such curve, though single readings can be large; an effect the other way counts as inactive or inconclusive.

Legend:
[1] = target: Cytochrome P450 2D6 (Homo sapiens) (UniProt P10635); assay: Cytochrome P450 Family 2 Subfamily D Member 6 (CYP2D6) small molecule antagonists: luciferase reporter qHTS assay (AID 1671196); also: nearly all actives have a fitted effect of over 50% in size; also: potency is read from the fitted curve at half-maximal effect
Chain of Cytochrome P450 2D6 (Homo sapiens) (P10635 whole entry, looked up): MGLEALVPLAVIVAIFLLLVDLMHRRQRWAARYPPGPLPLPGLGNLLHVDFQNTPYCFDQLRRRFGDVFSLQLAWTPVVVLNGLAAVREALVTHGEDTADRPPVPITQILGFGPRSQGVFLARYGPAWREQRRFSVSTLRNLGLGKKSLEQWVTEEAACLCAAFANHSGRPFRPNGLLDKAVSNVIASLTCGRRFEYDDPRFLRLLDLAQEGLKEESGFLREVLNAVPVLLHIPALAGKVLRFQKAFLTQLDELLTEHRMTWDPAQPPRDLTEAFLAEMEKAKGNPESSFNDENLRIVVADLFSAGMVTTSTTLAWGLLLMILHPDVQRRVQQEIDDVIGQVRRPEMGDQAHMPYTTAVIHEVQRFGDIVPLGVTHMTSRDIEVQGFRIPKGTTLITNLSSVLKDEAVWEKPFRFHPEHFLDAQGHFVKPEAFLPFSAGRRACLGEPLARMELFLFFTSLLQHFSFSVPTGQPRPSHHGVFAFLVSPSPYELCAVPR
In short: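 Luminogenic proluciferin substrate, CYP2D6 enzyme; 10 min RT preincubation with compound, NADPH regeneration system added, 1 h RT. Stop/detection reagent, 20 min RT, luminescence read (RLU). Signal proportional to CYP activity.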

[2] = target: Cytochrome P450 2C19 (Homo sapiens) (UniProt P33261); assay: Cytochrome P450 Family 2 Subfamily C Member 19 (CYP2C19) small molecule antagonists: luciferase reporter qHTS assay (AID 1671197); also: nearly all actives have a fitted effect of over 65% in size; also: potency is read from the fitted curve at half-maximal effect
Chain of Cytochrome P450 2C19 (Homo sapiens) (P33261 whole entry, looked up): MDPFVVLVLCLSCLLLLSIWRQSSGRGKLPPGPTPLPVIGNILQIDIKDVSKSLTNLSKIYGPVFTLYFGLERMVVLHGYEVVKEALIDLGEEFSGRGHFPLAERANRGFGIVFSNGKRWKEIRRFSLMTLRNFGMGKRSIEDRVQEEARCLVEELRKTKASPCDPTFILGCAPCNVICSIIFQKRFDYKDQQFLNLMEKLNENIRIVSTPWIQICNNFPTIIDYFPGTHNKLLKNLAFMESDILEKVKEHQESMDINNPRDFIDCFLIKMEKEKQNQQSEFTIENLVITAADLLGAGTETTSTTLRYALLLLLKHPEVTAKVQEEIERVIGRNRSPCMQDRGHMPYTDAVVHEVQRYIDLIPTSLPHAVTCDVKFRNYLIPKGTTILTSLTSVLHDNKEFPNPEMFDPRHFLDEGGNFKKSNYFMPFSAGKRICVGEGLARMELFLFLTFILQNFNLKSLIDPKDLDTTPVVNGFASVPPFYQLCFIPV
In short: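 P450-Glo CYP2C19 screening system; proluciferin substrate; DMSO compound stocks; 10 min RT preincubation; NADPH regeneration, 1 h at 37C; luciferin detection reagent, 20 min RT; luminescence as RLU.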

[3] = target: Cytochrome P450 2C9 (Homo sapiens) (UniProt P11712); assay: Cytochrome P450 Family 2 Subfamily C Member 9 (CYP2C9) small molecule antagonists: luciferase reporter qHTS assay (AID 1671198); also: nearly all actives have a fitted effect of over 50% in size; also: potency is read from the fitted curve at half-maximal effect
Chain of Cytochrome P450 2C9 (Homo sapiens) (P11712 whole entry, looked up): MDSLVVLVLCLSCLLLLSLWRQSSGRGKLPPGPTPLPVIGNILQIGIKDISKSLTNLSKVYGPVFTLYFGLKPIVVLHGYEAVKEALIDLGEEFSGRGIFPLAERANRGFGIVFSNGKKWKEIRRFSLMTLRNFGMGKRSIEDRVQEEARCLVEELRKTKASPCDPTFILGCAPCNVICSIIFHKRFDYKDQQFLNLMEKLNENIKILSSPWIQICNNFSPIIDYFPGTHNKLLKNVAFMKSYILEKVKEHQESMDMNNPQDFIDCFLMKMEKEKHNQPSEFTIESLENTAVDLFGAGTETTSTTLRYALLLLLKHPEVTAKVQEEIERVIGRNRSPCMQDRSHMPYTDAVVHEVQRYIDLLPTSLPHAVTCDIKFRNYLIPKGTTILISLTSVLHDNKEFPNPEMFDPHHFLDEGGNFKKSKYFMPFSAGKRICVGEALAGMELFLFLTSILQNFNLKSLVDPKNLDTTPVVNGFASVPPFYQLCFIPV
In short: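 P450-Glo proluciferin substrate with CYP2C9 enzyme; 10 min RT preincubation, then NADPH regeneration 1 h at 37C; luciferin detection reagent 20 min RT, luminescence in relative luminescence units.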

[4] = target: Cytochrome P450 1A2 (Homo sapiens) (UniProt P05177); assay: Cytochrome P450 Family 1 Subfamily A Member 2 (CYP1A2) small molecule antagonists: luciferase reporter qHTS assay (AID 1671199); also: nearly all actives have a fitted effect of over 50% in size; also: potency is read from the fitted curve at half-maximal effect
Chain of Cytochrome P450 1A2 (Homo sapiens) (P05177 whole entry, looked up): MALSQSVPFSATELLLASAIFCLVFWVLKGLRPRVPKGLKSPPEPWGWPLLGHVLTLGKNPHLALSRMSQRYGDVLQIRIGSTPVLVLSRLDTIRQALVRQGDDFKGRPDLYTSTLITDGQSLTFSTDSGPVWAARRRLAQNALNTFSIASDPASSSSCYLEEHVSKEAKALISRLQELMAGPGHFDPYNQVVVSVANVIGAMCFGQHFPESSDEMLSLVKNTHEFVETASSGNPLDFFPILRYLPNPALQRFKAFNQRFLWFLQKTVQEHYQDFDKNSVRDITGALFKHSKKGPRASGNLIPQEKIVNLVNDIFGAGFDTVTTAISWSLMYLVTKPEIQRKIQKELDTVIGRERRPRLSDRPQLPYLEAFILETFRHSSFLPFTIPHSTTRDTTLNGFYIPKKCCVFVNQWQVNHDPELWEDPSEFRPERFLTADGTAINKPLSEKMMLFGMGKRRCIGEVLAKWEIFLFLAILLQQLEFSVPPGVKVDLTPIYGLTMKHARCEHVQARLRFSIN
In short: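 Luminescence readout (relative luminescence units) after luciferin detection reagent, 20 min RT. Preceded by 1 h room-temperature CYP1A2 reaction with NADPH regeneration solution following 10 min compound preincubation with enzyme and proluciferin substrate. Furafylline positive control.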

[5] = target: Voltage-gated inwardly rectifying potassium channel KCNH2 (Homo sapiens) (UniProt Q12809); assay: Human Ether-a-go-go-Related Gene (hERG) channel small molecule antagonists: fluorescence cell-based qHTS assay (AID 1671200);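 also: hERG-expressing U2OS cells given a thallium stimulus after FluxOR II dye loading; series mostly up to about 77 µM; nearly all actives have a fitted effect of over 50% in size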
Chain of Voltage-gated inwardly rectifying potassium channel KCNH2 (Homo sapiens) (Q12809 whole entry, looked up): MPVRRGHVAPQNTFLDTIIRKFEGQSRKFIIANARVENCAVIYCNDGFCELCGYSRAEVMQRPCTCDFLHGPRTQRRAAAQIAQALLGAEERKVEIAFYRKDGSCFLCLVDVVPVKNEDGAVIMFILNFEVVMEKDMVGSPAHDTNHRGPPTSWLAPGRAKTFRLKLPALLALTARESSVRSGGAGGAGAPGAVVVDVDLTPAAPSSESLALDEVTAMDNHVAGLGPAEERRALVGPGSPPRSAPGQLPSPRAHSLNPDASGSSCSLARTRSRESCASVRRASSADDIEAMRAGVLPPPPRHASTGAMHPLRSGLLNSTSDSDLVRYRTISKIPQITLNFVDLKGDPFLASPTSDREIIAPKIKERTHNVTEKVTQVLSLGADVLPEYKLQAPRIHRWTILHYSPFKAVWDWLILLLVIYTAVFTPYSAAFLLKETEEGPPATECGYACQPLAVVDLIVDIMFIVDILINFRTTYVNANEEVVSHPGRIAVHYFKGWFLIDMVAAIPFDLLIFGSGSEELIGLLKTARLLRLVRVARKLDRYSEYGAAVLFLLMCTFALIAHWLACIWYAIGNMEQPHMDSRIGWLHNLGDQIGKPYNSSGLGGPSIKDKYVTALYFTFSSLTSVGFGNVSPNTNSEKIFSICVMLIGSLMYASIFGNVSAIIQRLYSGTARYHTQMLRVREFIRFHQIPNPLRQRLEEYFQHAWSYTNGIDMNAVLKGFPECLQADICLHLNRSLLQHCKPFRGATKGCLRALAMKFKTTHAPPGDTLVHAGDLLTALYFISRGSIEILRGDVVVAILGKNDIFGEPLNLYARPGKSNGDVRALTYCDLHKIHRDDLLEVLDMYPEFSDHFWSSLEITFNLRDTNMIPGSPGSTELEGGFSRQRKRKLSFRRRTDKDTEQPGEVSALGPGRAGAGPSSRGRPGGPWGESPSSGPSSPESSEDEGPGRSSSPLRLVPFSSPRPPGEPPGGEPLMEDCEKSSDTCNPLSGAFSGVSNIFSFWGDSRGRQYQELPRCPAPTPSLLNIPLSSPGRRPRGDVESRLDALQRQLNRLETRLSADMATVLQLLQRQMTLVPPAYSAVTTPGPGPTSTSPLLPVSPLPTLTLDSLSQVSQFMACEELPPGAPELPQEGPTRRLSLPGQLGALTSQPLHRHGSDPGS
In short: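 Kinetic two-minute fluorescence traces, sampled at 1 s, were collected following thallium stimulus of U2OS cells (1000 per well) that had been cultured overnight at 37 C and loaded with FluxOR II.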

[6] = target: Cytochrome P450 3A4 (Homo sapiens) (UniProt P08684); assay: Cytochrome P450 Family 3 Subfamily A Member 4 (CYP3A4) small molecule antagonists: luciferase reporter qHTS assay (AID 1671201); also: nearly all actives have a fitted effect of over 50% in size; also: potency is read from the fitted curve at half-maximal effect
Chain of Cytochrome P450 3A4 (Homo sapiens) (P08684 whole entry, looked up): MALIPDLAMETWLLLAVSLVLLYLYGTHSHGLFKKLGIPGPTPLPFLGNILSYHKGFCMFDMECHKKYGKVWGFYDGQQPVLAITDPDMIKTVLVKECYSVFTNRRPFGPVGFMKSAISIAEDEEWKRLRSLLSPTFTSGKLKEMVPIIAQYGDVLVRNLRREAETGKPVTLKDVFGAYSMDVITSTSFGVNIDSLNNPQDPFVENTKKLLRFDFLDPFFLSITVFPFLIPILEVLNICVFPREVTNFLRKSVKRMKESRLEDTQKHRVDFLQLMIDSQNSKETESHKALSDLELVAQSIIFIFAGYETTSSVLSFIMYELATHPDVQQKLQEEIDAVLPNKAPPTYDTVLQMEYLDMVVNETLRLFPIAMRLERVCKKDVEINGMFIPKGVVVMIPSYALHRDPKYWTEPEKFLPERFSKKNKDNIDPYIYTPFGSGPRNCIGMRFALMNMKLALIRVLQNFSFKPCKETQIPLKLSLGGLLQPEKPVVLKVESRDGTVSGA
In short: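 Proluciferin-to-luciferin conversion by CYP3A4, NADPH-regenerated, 1 h RT; luminescence read as RLU. Ketoconazole as control.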

## Nc1ccn(C2CO[C@H](CO)O2)c(=O)n1 (some centres not stated)
[1]
  Potency: inactive
[2]
  Potency: inactive
[3]
  Potency: inactive
[4]
  Potency: inactive
[5]
  Potency: inactive
[6]
  Potency: inactive

## CCC(=O)c1cccc(Cl)c1
[1]
  Potency: inactive
[2]
  Potency: inactive
[3]
  Potency: inactive
[4]
  Potency: inactive
[5]
  Potency: inactive
[6]
  Potency: inactive

## CCO[Si](CCCN=C=O)(OCC)OCC
[1]
  Potency: inactive
[2]
  Potency: inactive
[3]
  Potency: inactive
[4]
  Potency: inactive
[5]
  Potency: inactive
[6]
  Potency: 35.6 µM (active)

## O=C(CCOCCOCCOCCOCCC(=O)Nc1c(I)cc(I)c(C(=O)O)c1I)Nc1c(I)cc(I)c(C(=O)O)c1I
[1]
  Potency: inactive
[2]
  Potency: inactive
[3]
  Potency: inactive
[4]
  Potency: inactive
[5]
  Potency: inactive
[6]
  Potency: inactive

## C=CCOCC(O)CS(=O)(=O)O (configuration not stated)
[1]
  Potency: inactive
[2]
  Potency: 80.8 µM (active)
[3]
  Potency: inactive
[4]
  Potency: inactive
[5]
  Potency: inactive
[6]
  Potency: inactive

## CCCCC=O
[1]
  Potency: inactive
[2]
  Potency: 71 µM (active)
[3]
  Potency: 79.6 µM (active)
[4]
  Potency: inactive
[5]
  Potency: inactive
[6]
  Potency: inactive

## CC(C)[C@H](N)C(=O)OCCOCn1cnc2c(=O)[nH]c(N)nc21
[1]
  Potency: inactive
[2]
  Potency: inactive
[3]
  Potency: inactive
[4]
  Potency: inactive
[5]
  Potency: inactive

## Cc1nc(-c2ccc(OCC(C)C)c(C#N)c2)sc1C(=O)O
[1]
  Potency: inactive
[2]
  Potency: inactive
[3]
  Potency: 17.4 µM (active)
[4]
  Potency: inactive
[5]
  Potency: inactive
[6]
  Potency: inactive

## CC(C)N1C(=O)c2ccccc2C1=O
[1]
  Potency: inactive
[2]
  Potency: inactive
[3]
  Potency: inactive
[4]
  Potency: 35.6 µM (active)
[5]
  Potency: inactive
[6]
  Potency: inactive

## COC(=O)C1=C(C)NC(C)=C(C(=O)OCC(C)=O)C1c1ccccc1[N+](=O)[O-] (configuration not stated)
[1]
  Potency: inactive
[2]
  Potency: 5.49 µM (active)
[3]
  Potency: 13.8 µM (active)
[4]
  Potency: 2.45 µM (active)
[5]
  Potency: inactive

## CC(=O)N[C@@H](CCC(N)=O)C(=O)O
[1]
  Potency: inactive
[2]
  Potency: inactive
[3]
  Potency: inactive
[4]
  Potency: inactive
[5]
  Potency: inactive
[6]
  Potency: inactive

## OCCN1C[C@H](O)[C@@H](O)[C@H](O)[C@H]1CO
[1]
  Potency: inactive
[2]
  Potency: inactive
[3]
  Potency: inactive
[4]
  Potency: inactive
[5]
  Potency: inactive
[6]
  Potency: inactive

## CCC(C(=O)NC(N)=O)c1ccccc1 (configuration not stated)
[1]
  Potency: inactive
[2]
  Potency: 79.6 µM (active)
[3]
  Potency: inactive
[4]
  Potency: 28.3 µM (active)
[5]
  Potency: inactive
[6]
  Potency: inactive

## NC(=O)CCCCC1CCSS1 (configuration not stated)
[1]
  Potency: inactive
[2]
  Potency: inactive
[3]
  Potency: inactive
[4]
  Potency: inactive
[5]
  Potency: inactive
[6]
  Potency: inactive

## Cc1cc(C)c(NC(=O)CN(CC(=O)O)CC(=O)O)c(C)c1Br
[1]
  Potency: inactive
[2]
  Potency: inactive
[3]
  Potency: inactive
[4]
  Potency: inactive
[5]
  Potency: inactive
[6]
  Potency: inactive

## CCN1CCN(c2cc3c(cc2F)c(=O)c(C(=O)O)cn3C2CC2)CC1
[1]
  Potency: inactive
[2]
  Potency: inactive
[3]
  Potency: inactive
[4]
  Potency: inactive
[5]
  Potency: inactive
[6]
  Potency: inactive

## COCc1ccc(COC)cc1
[1]
  Potency: inactive
[2]
  Potency: inactive
[3]
  Potency: inactive
[4]
  Potency: inactive
[5]
  Potency: inactive
[6]
  Potency: inactive

## CC(C)[N+](C)(C)CC(O)COc1cccc2ccccc12 (configuration not stated)
[1]
  Potency: 4.36 µM (active)
[2]
  Potency: inactive
[3]
  Potency: inactive
[4]
  Potency: inactive
[5]
  Potency: inactive
[6]
  Potency: inactive

## CCCCCCOC(=O)CC(CC(=O)OCCCCCC)(OC(=O)CCC)C(=O)OCCCCCC
[1]
  Potency: inactive
[2]
  Potency: 39.9 µM (active)
[3]
  Potency: 31.7 µM (active)
[4]
  Potency: inactive
[5]
  Potency: inactive

## Cc1nccn1CC1CCc2c(c3ccccc3n2C)C1=O (configuration not stated)
[1]
  Potency: 17.4 µM (active)
[2]
  Potency: inactive
[3]
  Potency: inactive

## NC(CS)C(=O)O (configuration not stated)
[1]
  Potency: inactive
[2]
  Potency: inactive
[3]
  Potency: inactive
[4]
  Potency: 17.4 µM (active)
[5]
  Potency: inactive
[6]
  Potency: inactive

## CCCCCCCCCCCl
[1]
  Potency: inactive
[2]
  Potency: inactive
[3]
  Potency: inactive
[4]
  Potency: 32.2 µM (active)
[5]
  Potency: inactive
[6]
  Potency: inactive

## C=C(C)C1CC=C(C)C(O)C1 (configuration not stated)
[1]
  Potency: inactive
[2]
  Potency: inactive
[3]
  Potency: inactive
[4]
  Potency: 40.1 µM (active)
[5]
  Potency: inactive
[6]
  Potency: inactive

## CC(C)CCCC(C)NCCC(C)C (configuration not stated)
[1]
  Potency: 1.23 µM (active)
[2]
  Potency: inactive
[3]
  Potency: inactive
[4]
  Potency: inactive
[5]
  Potency: inactive
[6]
  Potency: inactive

## CCCCNc1ccccc1
[1]
  Potency: inactive
[2]
  Potency: inactive
[3]
  Potency: inactive
[4]
  Potency: inactive
[5]
  Potency: inactive
[6]
  Potency: inactive

## CC(C)CCOC(=O)CC(C)C
[1]
  Potency: inactive
[2]
  Potency: inactive
[3]
  Potency: inactive
[4]
  Potency: inactive
[5]
  Potency: inactive
[6]
  Potency: inactive

## OCc1ccccn1
[1]
  Potency: inactive
[2]
  Potency: inactive
[3]
  Potency: inactive
[4]
  Potency: inactive
[5]
  Potency: inactive
[6]
  Potency: inactive

## OC[C@H]1O[C@@H]2O[C@H]3[C@H](O)[C@@H](O)[C@@H](O[C@H]4[C@H](O)[C@@H](O)[C@@H](O[C@H]5[C@H](O)[C@@H](O)[C@@H](O[C@H]6[C@H](O)[C@@H](O)[C@@H](O[C@H]7[C@H](O)[C@@H](O)[C@@H](O[C@H]8[C@H](O)[C@@H](O)[C@@H](O[C@H]9[C@H](O)[C@@H](O)[C@@H](O[C@H]1[C@H](O)[C@H]2O)O[C@@H]9CO)O[C@@H]8CO)O[C@@H]7CO)O[C@@H]6CO)O[C@@H]5CO)O[C@@H]4CO)O[C@@H]3CO
[1]
  Potency: inactive
[2]
  Potency: inactive
[3]
  Potency: inactive
[4]
  Potency: inactive
[5]
  Potency: inactive
[6]
  Potency: inactive

## COc1cccc(OC)c1
[1]
  Potency: inactive
[2]
  Potency: inactive
[3]
  Potency: inactive
[4]
  Potency: inactive
[5]
  Potency: inactive
[6]
  Potency: inactive

## CCCC(C)C(=O)O (configuration not stated)
[1]
  Potency: 34.2 µM (active)
[2]
  Potency: 34.2 µM (active)
[3]
  Potency: 54.1 µM (active)
[4]
  Potency: 68.2 µM (active)
[5]
  Potency: inactive

## c1cc(CN2CCCCC2)cc(OCCCNc2nc3ccccc3s2)c1
[1]
  Potency: 3.89 µM (active)
[2]
  Potency: inactive
[3]
  Potency: inactive
[4]
  Potency: inactive
